# Screening results from PubChem BioAssay.
# Tau fluor counter: counter-screen for tau fibril formation inhibitors | tau K18 P301L Alexa594 fluorescence, heparin fibrillization | Potency, µM (doses to about 57.7 µM), inactives show at the top dose activity change, negative = decrease | 280,000 tested, 0.93% active; further: potency means the concentration at half of the fitted maximal effect; nearly all actives have a fitted effect of over 55% in size
#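 Human tau K18 P301L (15 uM unlabeled, 0.24 uM Alexa 594-labeled) in 100 mM sodium acetate pH 7 with 20 uM heparin, 6 hr at 37 C. ThT 30 uM added, 1 hr ambient; Alexa 594 FP and total fluorescence read at 555/632 nm.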
# Tau FP inhib: inhibitors of human tau fibril formation. AID 1468. 280,000 tested, 0.39% active. Potency, µM (top dose mostly 57.7 µM), for inactives: at the highest dose activity, negative = inhibition, hits mostly inhibitors. K18 P301L tau heparin fibrillization, Alexa594 FP, 6 h; further: potency means the concentration at half of the fitted maximal effect; nearly all actives have a fitted effect of over 55% in size
# Target sequence (P10636 561-689 P618L limits assumed): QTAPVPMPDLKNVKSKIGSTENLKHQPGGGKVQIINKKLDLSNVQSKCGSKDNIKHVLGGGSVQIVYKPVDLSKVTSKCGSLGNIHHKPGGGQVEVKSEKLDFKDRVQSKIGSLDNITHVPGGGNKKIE
#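 K18 P301L tau (15 uM unlabeled/0.24 uM Alexa 594-labeled, final) + compound + heparin 20 uM final; 100 mM NaOAc pH 7; 6 hr 37 C; ThT 30 uM final added, 1 hr RT; FP ex 555/em 632 nm.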
# FBPA coupling cs: coupling enzyme interference in Giardia aldolase counter-screen; coupling enzyme system counterscreen, AmpLite Red fluorescence; activity change, negative = inhibition, % at 58.2 µM, hits read low; 290,000 tested, 0.67% active; in the data active means activity change below about -30%
#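 Compounds tested against the coupling enzymes alone at 57.5 uM final; readout was AmpLite Red fluorescence (525/598 nm) after 20 min at RT.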
# Tau ThT inhib: tau fibrillization inhibition (ThT binding); P10636; recombinant tau K18 P301L (four-repeat tau fragment), heparin-induced fibrillization, ThT fluorescence; Potency, µM (highest dose often 57.4 µM), for the others: at the highest dose activity, negative = inhibition, most hits filed as inhibitors; 270,000 tested, 2.1% active; AID 1460; further: potency means the concentration at half of the fitted maximal effect; nearly all actives have a fitted effect of over 55% in size
#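 K18 P301L tau (15 uM + 0.24 uM Alexa 594-tagged), heparin 20 uM, NaOAc pH 7, 6 h 37 C; ThT 30 uM, 1 h RT, ex 450/em 510 nm.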
# * hit, by the source's call; ? = inconclusive; nt = not tested or not shown; [ ] = remark or other dose. Hits are enriched below; roughly 2.7% of the tested compounds scored in any of these assays. Unless noted, the call rests on the fitted dose curve; in most records, active means well fitted curve in the direction sought with a large enough effect; inconclusive means small, poorly fitted or top-dose-only effect, or another doubt; inactive means no such curve, though single readings can be large; an effect the other way counts as inactive or inconclusive. On the % scale 0 is the no-effect control and ±100 the full control effect.
SMILES,Tau fluor counter,Tau FP inhib,FBPA coupling cs,Tau ThT inhib
CC(=O)C1=C(c2ccc(Br)cc2)C(=O)c2ccccc2C1=O,?,?,-70*,8.9µM*
Cc1ccc(S(=O)(=O)c2nc(NCCN(C)C)sc2Cl)cc1,-14%,-7%,1,-4%
COC(=O)c1ccc2[nH]ccc2c1,nt,nt,1,nt
Cc1cc(-c2ccccc2)nc(N/N=C/c2ccccc2)n1,nt,nt,1,nt
CCOC(=O)c1ccc(NC(=S)NCCc2ccc(F)cc2)cc1,?,28µM*,-1,6%
CC(C)CC(=O)Nc1nnc(S(=O)(=O)N2CCc3ccccc32)s1,?,12%,3,2.2µM*
Cc1cccc(Nc2nc(N)c([N+](=O)[O-])c(NCc3ccccc3)n2)c1,?,?,-2,?
O=C(/C=C/c1ccc(O)cc1)c1ccccc1,-3%,15%,0,-19%
O=c1cc(O)c2sc(Nc3ccc(F)c(Cl)c3)nc2[nH]1,?,?,-20,28µM*
COC(=O)c1ccc2c(=O)n(CC3CCCO3)c(SCC(=O)Nc3ccc(OC)cc3OC)nc2c1 (configuration not stated),2%,0%,-1,2%
COC(=O)N[C@H](c1ccccc1)C(C(C)=O)C(=O)OC (some centres not stated),3%,1%,9,1%
C=CCn1cccc(/C=C/C(=O)c2ccc(C(C)(C)C)cc2)c1=S,-11%,16%,2,20µM*
COc1ccc(OC)c(CNS(=O)(=O)c2ccc3[nH]c4c(c3c2)CCCCC4)c1,?,10%,nt,-13%
CCCN(CCC)C(=O)C1CCCN(c2ncnc3onc(-c4ccc(F)cc4)c23)C1 (configuration not stated),-10%,-5%,nt,-1%
COc1ccc2cc(C(=O)N/N=C/c3sc4ccccc4c3O)ccc2c1,7.9µM*[quencher],-6%,-2,1.3µM*
COc1ccc(C2C(C(=O)OC(C)C)=C(C)N=c3s/c(=C\c4cccs4)c(=O)n32)cc1 (configuration not stated),-20%,-10%,-1,?
Nc1ccc2nc(CN3CCOCC3)[nH]c2c1,-10%,-1%,-32*,?
O=c1oc2ccccc2nc1/C=C(O)/C=C\c1ccccc1,-26%,?,2,28µM*
Cc1ccc(OCCSc2nc3ccccc3n2CC(=O)N2CCOCC2)cc1,-13%,-5%,nt,?
O=[N+]([O-])c1ccc(Oc2cccc3cccnc23)c(Cl)c1,nt,nt,-37*,nt
CCN(CC)c1ccc(/C=N/NC(=O)Nc2ccccc2)cc1,14µM*[quencher],2%,-3,14µM*
CC1CCCCC12NC(=S)N(c1ccccc1)N2 (configuration not stated),-22%,?,2,25µM*
O=C(NC(=S)Nc1ccccc1Cl)c1csnn1,-12%,?,-6,16µM*
CC(=O)C1=C(C)OC(N)=C(C#N)C1c1cccnc1 (configuration not stated),-8%,-17%,-33*,?
CC(Cc1cccs1)NC(=O)Nc1ccc(Cl)cc1 (configuration not stated),-29%,-11%,0,-5%
SMILES,Tau fluor counter,Tau FP inhib,FBPA coupling cs,Tau ThT inhib
Cc1c(C(=O)N2CCCCC2)c(S(=O)(=O)NCCc2ccc(Cl)cc2)c(C)n1C,nt,nt,1,nt
CN(C)c1ccc(/C=C/c2ccc3c4ccccc4ccc3[n+]2-c2ccccc2)cc1,0.79µM*[fluorescent],?,-2,2µM*
O=C(O)CN(CC(=O)O)c1ccccc1OCCOc1ccccc1N(CC(=O)O)CC(=O)O,nt,nt,2,nt
Cc1ccc2nc(Nc3ccc4[nH]c(=O)[nH]c4c3)c(-n3nc(C)cc3C)nc2c1,11µM*[quencher],15%,2,?
O=C(Nc1ccc(C(F)(F)F)cn1)Nc1cccs1,-20%,6%,3,-2%
COc1ccccc1CNS(=O)(=O)c1ccc(Cl)s1,nt,nt,-5,nt
COc1ccc(C(=O)N/N=C/c2sc3ccccc3c2O)cc1,?,0%,2,1.8µM*
Cc1ccc(Cl)cc1N1CCN(CCNC(=O)Nc2ccc(Cl)cc2)CC1,?,13µM*,nt,-1%
COC(=O)c1ccc(Cl)cc1NC(=O)N(Cc1ccc(OC)cc1)C1CCN(C(C)=O)CC1,5%,6%,nt,0%
O=NC1=C(c2c(O)[nH]c3ccccc23)CCCC1,2%,3%,4,-4%
